# Source: paper PMC7862700, “An all-to-all approach to the identification of sequence-specific readers for epigenetic DNA modifications on cytosine”
# How the values were obtained:
# Test in all cases: DAPPL (digital affinity profiling via proximity ligation, sequencing); 10 mM Tris-HCl pH 7.5, 50 mM NaCl, 1 mM DTT, 4% glycerol, room temperature, 30 min; GST-TFs on glutathione beads, 16-mer random dsDNA library, 0.1% formaldehyde crosslink after washing; high values mean tight binding
# FLI1 = target: T1, FLI1 (Homo sapiens, UniProt Q01543 1-452); conditions: protein: recombinant; tags: N-terminal GST; dsDNA, one strand shown
# T1 sequence: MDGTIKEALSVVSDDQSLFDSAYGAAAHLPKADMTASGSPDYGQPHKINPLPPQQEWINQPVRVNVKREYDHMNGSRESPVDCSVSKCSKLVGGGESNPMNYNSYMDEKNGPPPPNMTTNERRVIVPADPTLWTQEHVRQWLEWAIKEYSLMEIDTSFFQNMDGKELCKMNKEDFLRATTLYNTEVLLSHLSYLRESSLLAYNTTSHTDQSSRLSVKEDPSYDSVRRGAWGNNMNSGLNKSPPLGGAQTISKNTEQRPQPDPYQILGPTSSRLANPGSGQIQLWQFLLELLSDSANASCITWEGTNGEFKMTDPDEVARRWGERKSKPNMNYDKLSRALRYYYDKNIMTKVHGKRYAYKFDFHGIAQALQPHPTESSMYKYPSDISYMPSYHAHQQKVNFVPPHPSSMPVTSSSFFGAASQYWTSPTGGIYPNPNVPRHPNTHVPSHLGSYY
# Method in brief: (§1)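 GST fusions of human transcription factors were expressed in yeast and captured with glutathione beads. Once given DNA barcodes and pooled alongside a tag-only sample, they were incubated for 30 min at room temperature with 200 nmole of a random double-stranded 16-mer DNA library in Tris/NaCl/DTT/glycerol buffer, then washed, crosslinked (0.1% formaldehyde), proximity-ligated, PCR-amplified and sequenced on an Illumina NextSeq500. The binding signal of each hexamer is its read frequency for a factor divided by its frequency for the tag-only sample.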
# ELK1 = target: T2, ELK1 (Homo sapiens, UniProt P19419 1-428); conditions: protein: recombinant; tags: N-terminal GST; dsDNA, one strand shown
# T2 sequence: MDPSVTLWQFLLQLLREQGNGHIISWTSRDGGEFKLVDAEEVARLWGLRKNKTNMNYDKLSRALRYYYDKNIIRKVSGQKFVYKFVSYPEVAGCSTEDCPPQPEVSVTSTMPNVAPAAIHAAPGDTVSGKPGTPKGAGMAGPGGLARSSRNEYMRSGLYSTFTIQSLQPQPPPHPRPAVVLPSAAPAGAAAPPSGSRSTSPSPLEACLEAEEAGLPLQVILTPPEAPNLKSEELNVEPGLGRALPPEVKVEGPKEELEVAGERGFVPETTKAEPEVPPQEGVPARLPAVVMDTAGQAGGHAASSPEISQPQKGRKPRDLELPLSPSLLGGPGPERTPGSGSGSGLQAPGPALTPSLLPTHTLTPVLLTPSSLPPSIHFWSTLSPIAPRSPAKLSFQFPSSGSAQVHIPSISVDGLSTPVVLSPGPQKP
# Method in brief: as §1
# GABPA = target: T3, GABPA (Homo sapiens, UniProt Q06546 1-454); conditions: protein: recombinant; tags: N-terminal GST; dsDNA, one strand shown
# T3 sequence: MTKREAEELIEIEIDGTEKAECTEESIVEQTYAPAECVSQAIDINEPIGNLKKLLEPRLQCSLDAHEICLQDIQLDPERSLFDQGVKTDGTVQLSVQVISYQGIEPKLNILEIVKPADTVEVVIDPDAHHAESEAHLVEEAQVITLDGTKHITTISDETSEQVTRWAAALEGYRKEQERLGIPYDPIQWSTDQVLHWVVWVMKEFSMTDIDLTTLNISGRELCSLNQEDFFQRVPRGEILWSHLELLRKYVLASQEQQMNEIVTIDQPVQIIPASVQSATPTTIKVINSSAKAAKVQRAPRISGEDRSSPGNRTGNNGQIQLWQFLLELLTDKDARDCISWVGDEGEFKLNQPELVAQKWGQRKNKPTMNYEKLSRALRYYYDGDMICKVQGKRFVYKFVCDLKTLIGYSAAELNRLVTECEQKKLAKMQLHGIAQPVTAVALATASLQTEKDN
# Method in brief: as §1
# ERG = target: T4, ERG (Homo sapiens, UniProt P11308 1-479); conditions: protein: recombinant; tags: N-terminal GST; dsDNA, one strand shown
# T4 sequence: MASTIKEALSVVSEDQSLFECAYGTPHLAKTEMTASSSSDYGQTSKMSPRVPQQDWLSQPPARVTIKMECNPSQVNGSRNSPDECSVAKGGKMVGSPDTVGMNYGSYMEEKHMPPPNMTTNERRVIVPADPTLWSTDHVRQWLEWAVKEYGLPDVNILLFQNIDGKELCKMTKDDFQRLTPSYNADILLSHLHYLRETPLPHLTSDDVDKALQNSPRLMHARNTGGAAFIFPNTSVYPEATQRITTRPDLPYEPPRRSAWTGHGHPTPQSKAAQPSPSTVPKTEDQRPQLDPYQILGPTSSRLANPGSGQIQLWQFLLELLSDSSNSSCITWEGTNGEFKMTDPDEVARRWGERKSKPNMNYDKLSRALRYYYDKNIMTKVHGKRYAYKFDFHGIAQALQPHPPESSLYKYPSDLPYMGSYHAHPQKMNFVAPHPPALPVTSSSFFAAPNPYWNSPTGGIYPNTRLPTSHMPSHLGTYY
# Method in brief: as §1
# ELF1 = ELF1 (Homo sapiens, UniProt P32519 1-619); conditions: protein: recombinant; tags: N-terminal GST; dsDNA, one strand shown
# Method in brief: as §1
# EHF = target: T5, EHF (Homo sapiens, UniProt Q9NZC4 1-300); conditions: protein: recombinant; tags: N-terminal GST; dsDNA, one strand shown
# T5 sequence: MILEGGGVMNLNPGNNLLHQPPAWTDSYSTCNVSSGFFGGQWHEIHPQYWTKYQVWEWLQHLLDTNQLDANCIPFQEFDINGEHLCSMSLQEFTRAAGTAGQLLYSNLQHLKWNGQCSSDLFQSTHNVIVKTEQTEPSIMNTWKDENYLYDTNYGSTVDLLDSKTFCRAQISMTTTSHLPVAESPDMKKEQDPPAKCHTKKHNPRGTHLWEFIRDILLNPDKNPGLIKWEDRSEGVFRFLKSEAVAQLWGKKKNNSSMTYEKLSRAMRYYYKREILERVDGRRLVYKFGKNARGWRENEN
# Method in brief: as §1
# SPI1 = SPI1 (Homo sapiens, UniProt P17947 1-270); conditions: protein: recombinant; tags: N-terminal GST; dsDNA, one strand shown
# Method in brief: as §1
# SPIB = SPIB (Homo sapiens, UniProt Q01892 1-262); conditions: protein: recombinant; tags: N-terminal GST; dsDNA, one strand shown
# Method in brief: as §1
# ELK3 = target: T6, ELK3 (Homo sapiens, UniProt P41970 1-407); conditions: protein: recombinant; tags: N-terminal GST; dsDNA, one strand shown
# T6 sequence: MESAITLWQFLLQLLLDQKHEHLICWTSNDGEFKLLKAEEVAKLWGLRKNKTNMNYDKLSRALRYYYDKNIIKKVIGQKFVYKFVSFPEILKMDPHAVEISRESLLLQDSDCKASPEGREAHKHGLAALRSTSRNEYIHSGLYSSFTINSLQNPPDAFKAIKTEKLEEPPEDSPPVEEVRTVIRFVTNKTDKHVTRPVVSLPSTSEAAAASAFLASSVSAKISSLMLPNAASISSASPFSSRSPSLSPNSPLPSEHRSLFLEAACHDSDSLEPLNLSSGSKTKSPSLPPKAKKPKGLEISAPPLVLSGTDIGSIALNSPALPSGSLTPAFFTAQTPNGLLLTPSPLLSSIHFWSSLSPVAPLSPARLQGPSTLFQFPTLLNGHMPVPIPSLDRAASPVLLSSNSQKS
# Method in brief: as §1
# FEV = target: T7, FEV (Homo sapiens, UniProt Q99581 1-238); conditions: protein: recombinant; tags: N-terminal GST; dsDNA, one strand shown
# T7 sequence: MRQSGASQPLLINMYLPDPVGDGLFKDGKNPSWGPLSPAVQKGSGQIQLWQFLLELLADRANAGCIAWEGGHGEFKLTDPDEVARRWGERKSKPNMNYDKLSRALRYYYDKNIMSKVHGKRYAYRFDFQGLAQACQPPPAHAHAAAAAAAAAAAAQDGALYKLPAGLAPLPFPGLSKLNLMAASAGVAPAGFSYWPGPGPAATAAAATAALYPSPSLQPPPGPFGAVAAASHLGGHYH
# Method in brief: as §1
# ETV5 = ETV5 (Homo sapiens, UniProt P41161 1-510); conditions: protein: recombinant; tags: N-terminal GST; dsDNA, one strand shown
# Method in brief: as §1
# HSF1 = HSF1 (Homo sapiens, UniProt Q00613 1-529); conditions: protein: recombinant; tags: N-terminal GST; chain copies: 3; dsDNA, one strand shown
# Method in brief: as §1
# SPIC = target: T8, SPIC (Homo sapiens, UniProt Q8N5J4 1-248); conditions: protein: recombinant; tags: N-terminal GST; dsDNA, one strand shown
# T8 sequence: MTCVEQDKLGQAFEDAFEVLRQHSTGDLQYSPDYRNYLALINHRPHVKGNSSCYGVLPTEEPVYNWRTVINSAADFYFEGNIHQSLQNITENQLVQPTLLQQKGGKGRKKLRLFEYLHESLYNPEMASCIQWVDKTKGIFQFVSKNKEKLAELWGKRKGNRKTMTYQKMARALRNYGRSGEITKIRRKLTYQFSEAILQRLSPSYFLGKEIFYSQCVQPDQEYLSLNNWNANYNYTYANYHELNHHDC
# Method in brief: as §1
# ELF4 = ELF4 (Homo sapiens, UniProt Q99607 1-663); conditions: protein: recombinant; tags: N-terminal GST; dsDNA, one strand shown
# Method in brief: as §1
# ELK4 = target: T9, ELK4 (Homo sapiens, UniProt P28324-2 1-405); conditions: protein: recombinant; tags: N-terminal GST; dsDNA, one strand shown
# T9 sequence: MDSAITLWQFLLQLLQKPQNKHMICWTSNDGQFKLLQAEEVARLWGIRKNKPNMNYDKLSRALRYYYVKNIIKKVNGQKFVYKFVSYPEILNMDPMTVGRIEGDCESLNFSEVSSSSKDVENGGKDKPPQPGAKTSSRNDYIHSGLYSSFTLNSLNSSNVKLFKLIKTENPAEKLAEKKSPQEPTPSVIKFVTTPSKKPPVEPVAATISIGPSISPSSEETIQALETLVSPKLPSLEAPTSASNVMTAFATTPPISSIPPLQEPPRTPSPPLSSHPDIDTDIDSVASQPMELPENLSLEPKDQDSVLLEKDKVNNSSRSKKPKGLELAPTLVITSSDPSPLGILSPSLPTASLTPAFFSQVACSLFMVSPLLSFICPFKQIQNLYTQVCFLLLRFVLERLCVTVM
# Method in brief: as §1
# ETV2 = target: T10, ETV2 (Homo sapiens, UniProt O00321 1-342); conditions: protein: recombinant; tags: N-terminal GST; dsDNA, one strand shown
# T10 sequence: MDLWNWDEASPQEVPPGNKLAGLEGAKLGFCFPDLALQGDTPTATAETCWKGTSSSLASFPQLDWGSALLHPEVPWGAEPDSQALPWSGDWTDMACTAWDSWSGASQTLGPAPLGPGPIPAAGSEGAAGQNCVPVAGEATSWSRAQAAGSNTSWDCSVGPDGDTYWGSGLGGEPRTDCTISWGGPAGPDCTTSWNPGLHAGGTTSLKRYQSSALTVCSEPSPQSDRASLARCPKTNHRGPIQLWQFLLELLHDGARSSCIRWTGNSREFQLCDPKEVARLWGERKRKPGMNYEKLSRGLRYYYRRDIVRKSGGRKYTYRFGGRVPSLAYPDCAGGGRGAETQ
# Method in brief: as §1
# ELF3 = target: T11, ELF3 (Homo sapiens, UniProt P78545 1-371); conditions: protein: recombinant; tags: N-terminal GST; dsDNA, one strand shown
# T11 sequence: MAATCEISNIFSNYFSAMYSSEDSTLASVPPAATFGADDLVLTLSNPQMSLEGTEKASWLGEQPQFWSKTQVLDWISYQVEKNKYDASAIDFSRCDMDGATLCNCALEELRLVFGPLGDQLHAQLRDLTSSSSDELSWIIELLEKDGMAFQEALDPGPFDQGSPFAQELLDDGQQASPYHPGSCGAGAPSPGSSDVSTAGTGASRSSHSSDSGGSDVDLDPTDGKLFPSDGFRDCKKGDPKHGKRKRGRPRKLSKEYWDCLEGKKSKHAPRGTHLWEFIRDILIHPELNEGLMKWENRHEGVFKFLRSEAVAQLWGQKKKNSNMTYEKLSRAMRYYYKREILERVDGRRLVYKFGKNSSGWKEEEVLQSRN
# Method in brief: as §1
# CRX = CRX (Homo sapiens, UniProt O43186 1-299); conditions: protein: recombinant; tags: N-terminal GST; dsDNA, one strand shown
# Method in brief: as §1
# ETV1 = ETV1 (Homo sapiens, UniProt P50549 1-477); conditions: protein: recombinant; tags: N-terminal GST; dsDNA, one strand shown
# Method in brief: as §1
# Sequence of ETV1 (P50549 whole entry): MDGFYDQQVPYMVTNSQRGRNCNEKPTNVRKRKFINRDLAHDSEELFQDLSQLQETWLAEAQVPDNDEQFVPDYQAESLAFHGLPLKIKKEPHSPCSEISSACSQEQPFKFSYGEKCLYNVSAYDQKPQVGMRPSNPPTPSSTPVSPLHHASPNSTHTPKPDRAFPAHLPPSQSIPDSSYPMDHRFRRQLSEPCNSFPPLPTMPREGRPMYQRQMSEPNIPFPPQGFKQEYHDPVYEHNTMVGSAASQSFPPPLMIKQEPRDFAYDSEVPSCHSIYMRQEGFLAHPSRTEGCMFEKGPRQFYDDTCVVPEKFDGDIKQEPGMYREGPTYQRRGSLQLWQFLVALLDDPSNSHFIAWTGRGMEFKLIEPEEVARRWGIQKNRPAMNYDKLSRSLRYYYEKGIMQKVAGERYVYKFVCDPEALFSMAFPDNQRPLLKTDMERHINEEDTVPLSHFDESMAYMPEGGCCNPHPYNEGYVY
# Sequence of HSF1 (Q00613 whole entry): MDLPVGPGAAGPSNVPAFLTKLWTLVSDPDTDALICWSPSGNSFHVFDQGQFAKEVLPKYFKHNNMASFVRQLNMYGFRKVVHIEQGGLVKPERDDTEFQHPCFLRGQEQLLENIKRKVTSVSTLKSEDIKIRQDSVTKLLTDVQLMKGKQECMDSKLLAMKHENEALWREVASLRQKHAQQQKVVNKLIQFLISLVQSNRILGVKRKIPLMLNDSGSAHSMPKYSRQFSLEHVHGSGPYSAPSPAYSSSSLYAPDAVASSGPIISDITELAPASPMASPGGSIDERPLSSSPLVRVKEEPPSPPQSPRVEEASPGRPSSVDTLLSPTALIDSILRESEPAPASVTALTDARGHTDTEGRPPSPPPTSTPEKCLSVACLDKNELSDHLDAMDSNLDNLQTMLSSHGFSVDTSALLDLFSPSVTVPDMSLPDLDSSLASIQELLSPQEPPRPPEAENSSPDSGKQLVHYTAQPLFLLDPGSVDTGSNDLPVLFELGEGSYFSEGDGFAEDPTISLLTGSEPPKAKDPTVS
# Sequence of SPIB (Q01892 whole entry): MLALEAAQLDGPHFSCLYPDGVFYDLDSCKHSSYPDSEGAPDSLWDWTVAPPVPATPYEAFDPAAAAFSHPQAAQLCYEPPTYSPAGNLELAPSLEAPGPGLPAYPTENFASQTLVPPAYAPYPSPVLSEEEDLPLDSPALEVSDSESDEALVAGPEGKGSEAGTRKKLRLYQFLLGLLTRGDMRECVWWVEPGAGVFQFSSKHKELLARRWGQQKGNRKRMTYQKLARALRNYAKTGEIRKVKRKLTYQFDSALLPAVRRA
# Sequence of ETV5 (P41161 whole entry): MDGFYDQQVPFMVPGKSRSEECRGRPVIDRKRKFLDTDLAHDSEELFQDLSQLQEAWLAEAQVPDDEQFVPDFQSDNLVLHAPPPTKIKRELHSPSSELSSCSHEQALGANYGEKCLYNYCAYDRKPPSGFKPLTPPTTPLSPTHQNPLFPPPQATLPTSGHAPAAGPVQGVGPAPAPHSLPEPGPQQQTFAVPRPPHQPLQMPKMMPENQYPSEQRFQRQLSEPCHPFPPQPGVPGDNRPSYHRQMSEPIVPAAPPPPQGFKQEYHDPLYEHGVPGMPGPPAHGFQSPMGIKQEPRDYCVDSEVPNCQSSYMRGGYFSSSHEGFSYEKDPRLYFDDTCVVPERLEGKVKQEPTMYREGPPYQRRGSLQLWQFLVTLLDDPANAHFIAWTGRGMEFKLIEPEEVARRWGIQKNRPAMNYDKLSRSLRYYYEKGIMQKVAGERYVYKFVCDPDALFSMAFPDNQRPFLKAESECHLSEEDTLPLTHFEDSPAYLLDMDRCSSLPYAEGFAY
# Sequence of CRX (O43186 whole entry): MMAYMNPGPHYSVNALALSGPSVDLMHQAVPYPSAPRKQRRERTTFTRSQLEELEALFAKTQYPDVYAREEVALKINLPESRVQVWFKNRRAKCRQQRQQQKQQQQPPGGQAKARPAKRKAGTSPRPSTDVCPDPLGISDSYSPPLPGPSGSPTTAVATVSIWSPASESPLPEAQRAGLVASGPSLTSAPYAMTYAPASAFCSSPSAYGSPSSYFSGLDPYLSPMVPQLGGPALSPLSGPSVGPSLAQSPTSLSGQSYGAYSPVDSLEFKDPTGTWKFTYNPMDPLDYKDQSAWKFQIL
# Sequence of ELF4 (Q99607 whole entry): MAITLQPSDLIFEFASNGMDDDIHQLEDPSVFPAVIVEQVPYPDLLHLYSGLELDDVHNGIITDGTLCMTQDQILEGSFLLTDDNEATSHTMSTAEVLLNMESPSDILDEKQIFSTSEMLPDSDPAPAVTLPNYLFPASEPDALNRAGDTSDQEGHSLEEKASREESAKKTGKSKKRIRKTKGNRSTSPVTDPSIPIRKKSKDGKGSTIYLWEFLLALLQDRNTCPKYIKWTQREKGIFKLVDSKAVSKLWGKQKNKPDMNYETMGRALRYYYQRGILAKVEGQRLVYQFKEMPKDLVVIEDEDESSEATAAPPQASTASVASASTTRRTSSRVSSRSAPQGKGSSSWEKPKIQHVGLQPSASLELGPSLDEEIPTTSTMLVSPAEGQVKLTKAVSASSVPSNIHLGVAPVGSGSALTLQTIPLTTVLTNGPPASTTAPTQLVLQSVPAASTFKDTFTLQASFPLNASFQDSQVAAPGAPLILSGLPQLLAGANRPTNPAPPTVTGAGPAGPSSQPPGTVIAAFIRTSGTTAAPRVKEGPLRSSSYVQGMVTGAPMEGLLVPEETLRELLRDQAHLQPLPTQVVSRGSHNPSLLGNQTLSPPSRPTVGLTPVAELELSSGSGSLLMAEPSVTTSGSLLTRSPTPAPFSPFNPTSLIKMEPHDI
# Sequence of ELF1 (P32519 whole entry): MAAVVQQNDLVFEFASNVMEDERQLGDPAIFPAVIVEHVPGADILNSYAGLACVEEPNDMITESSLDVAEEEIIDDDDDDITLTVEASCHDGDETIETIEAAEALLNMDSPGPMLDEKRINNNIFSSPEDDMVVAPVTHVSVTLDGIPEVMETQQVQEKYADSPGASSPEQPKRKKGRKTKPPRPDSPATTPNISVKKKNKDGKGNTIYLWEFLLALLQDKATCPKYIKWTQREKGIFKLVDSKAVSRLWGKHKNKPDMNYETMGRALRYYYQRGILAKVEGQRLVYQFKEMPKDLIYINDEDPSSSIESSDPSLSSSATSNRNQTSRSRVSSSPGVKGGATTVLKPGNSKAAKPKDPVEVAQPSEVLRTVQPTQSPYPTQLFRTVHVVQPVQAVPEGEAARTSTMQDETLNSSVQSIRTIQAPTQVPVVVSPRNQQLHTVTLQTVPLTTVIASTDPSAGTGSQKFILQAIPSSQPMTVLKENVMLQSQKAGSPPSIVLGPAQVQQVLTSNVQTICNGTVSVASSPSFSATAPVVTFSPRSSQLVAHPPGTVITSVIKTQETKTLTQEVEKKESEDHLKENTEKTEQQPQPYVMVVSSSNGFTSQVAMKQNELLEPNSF
sequence,measurement,setting,value
CATGCT,binding signal,FLI1,"1.33 fold enrichment (6-mer frequency, TF over GST control)"
same,binding signal,ELK1,"1.2 fold enrichment (6-mer frequency, TF over GST control)"
same,binding signal,GABPA,"1.21 fold enrichment (6-mer frequency, TF over GST control)"
same,binding signal,ERG,"1.23 fold enrichment (6-mer frequency, TF over GST control)"
same,binding signal,ELF1,"1.23 fold enrichment (6-mer frequency, TF over GST control)"
same,binding signal,EHF,"1.24 fold enrichment (6-mer frequency, TF over GST control)"
same,binding signal,SPI1,"1.11 fold enrichment (6-mer frequency, TF over GST control)"
same,binding signal,SPIB,"1.25 fold enrichment (6-mer frequency, TF over GST control)"
same,binding signal,ELK3,"1.3 fold enrichment (6-mer frequency, TF over GST control)"
same,binding signal,FEV,"1.22 fold enrichment (6-mer frequency, TF over GST control)"
same,binding signal,ETV5,"1.13 fold enrichment (6-mer frequency, TF over GST control)"
same,binding signal,HSF1,"1.13 fold enrichment (6-mer frequency, TF over GST control)"
same,binding signal,SPIC,"1.34 fold enrichment (6-mer frequency, TF over GST control)"
same,binding signal,ELF4,"1.15 fold enrichment (6-mer frequency, TF over GST control)"
same,binding signal,ELK4,"1.3 fold enrichment (6-mer frequency, TF over GST control)"
same,binding signal,ETV2,"1.35 fold enrichment (6-mer frequency, TF over GST control)"
same,binding signal,ELF3,"1.27 fold enrichment (6-mer frequency, TF over GST control)"
same,binding signal,CRX,"1.1 fold enrichment (6-mer frequency, TF over GST control)"
same,binding signal,ETV1,"1.19 fold enrichment (6-mer frequency, TF over GST control)"
